# Activity calls are given as the source filed them.
# Legend:
# [1] = small molecules captured by biotinylated probe aFSTL3 – biochemical, small-molecule microarray, fluorescence 635/667, stem cell growth factor project, primary screen (AID 1064); details: higher = more signal;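 note: measures binding of the biotinylated anti-FSTL3 antibody to printed compounds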
# [2] = binders from COS7 lysate, DM2A8 probe, primary screen, torsin A project, cell lysate, small-molecule microarray, fluorescence 635/667 (AID 1065); details: higher = more signal, COS7 lysate expressing mutant human TOR1A
# [3] = small molecules captured by biotinylated probe aFGF2 – biochemical, small-molecule microarray, fluorescence 635/667, stem cell growth factor project, primary screen (AID 1067); details: higher = more signal;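 note: measures binding of biotinylated aFGF2 protein to printed compounds on slides; z-score merges feature fluorescence and signal-to-noise across triplicate slides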
# [4] = small molecules captured by biotinylated probe aFGF10 – biochemical, small-molecule microarray, fluorescence 635/667, stem cell growth factor project, primary screen (AID 1071); details: higher = more signal;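 note: score merges 667 nm spot intensity and signal to noise from triplicate slides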
# [5] = molecular target: Neurogenic locus notch homolog protein 2 (Homo sapiens) (UniProt Q04721); assay: small molecules binding Notch2 protein – biochemical, small-molecule microarray, 635 nm fluorescence, stem cell growth factors, primary screen (AID 1073); details: higher = more signal
# [6] = molecular target: Pro-neuregulin-1, membrane-bound isoform (Homo sapiens) (UniProt Q02297); assay: small molecules binding neuregulin-1 protein – biochemical, small-molecule microarray, fluorescence 635/667, psychiatric disease protein project, primary screen (AID 1075); details: NRG1 binding, 635 nm fluorescence, higher = more signal;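 note: score combines 667 nm spot fluorescence with signal to noise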
# [7] = test system: Neuregulin-1 EGF-like domain; assay: small molecules binding NRG1 EGF domain – biochemical, small-molecule microarray, 635 nm fluorescence, primary screen (AID 1081); details: higher = more signal;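 note: binding of the protein to compounds printed on small-molecule microarray slides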
# [8] = FRG1 expression reporter modulators in myotubes – cell-based, C2C12 myotubes, firefly/Renilla luciferase, luminescence, FRG1 inhibition for FSHD, primary screen (AID 1084); details: FRG1 promoter luciferase, higher = more signal, called active from +8 up or from −8 down
# [9] = small molecules captured by biotinylated probe aFST – biochemical, small-molecule microarray, fluorescence 635/667, stem cell growth factor project, primary screen (AID 1086); details: higher = more signal;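 note: score merges 667 nm fluorescence with signal-to-noise of each printed compound spot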
# [10] = binders of probe aHhip on microarray, primary screen, stem cell growth factor project, biochemical, small-molecule microarray, fluorescence 635/667 (AID 1087); details: higher = more signal;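 note: score merges spot fluorescence at 667nm with spot signal to noise ratio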
# Sequence of Pro-neuregulin-1, membrane-bound isoform (Homo sapiens) (Q02297 whole entry, looked up, the tested form may be a part, canonical isoform): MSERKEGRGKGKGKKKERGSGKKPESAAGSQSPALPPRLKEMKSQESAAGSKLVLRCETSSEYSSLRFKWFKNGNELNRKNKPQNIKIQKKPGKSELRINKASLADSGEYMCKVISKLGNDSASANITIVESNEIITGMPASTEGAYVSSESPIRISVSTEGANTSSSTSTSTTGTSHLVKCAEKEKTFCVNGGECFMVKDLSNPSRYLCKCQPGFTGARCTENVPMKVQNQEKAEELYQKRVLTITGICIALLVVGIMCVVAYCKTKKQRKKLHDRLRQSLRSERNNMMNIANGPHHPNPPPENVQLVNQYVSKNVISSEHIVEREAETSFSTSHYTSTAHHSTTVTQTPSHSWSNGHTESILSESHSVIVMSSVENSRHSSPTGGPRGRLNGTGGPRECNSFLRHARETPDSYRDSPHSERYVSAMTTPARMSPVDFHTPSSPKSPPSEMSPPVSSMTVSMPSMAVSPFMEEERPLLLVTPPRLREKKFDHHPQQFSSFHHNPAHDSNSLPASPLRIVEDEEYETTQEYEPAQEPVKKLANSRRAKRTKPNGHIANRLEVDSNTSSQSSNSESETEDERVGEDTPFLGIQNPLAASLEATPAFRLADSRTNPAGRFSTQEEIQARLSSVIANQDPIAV
# Sequence of Neurogenic locus notch homolog protein 2 (Homo sapiens) (Q04721 whole entry, looked up, canonical isoform): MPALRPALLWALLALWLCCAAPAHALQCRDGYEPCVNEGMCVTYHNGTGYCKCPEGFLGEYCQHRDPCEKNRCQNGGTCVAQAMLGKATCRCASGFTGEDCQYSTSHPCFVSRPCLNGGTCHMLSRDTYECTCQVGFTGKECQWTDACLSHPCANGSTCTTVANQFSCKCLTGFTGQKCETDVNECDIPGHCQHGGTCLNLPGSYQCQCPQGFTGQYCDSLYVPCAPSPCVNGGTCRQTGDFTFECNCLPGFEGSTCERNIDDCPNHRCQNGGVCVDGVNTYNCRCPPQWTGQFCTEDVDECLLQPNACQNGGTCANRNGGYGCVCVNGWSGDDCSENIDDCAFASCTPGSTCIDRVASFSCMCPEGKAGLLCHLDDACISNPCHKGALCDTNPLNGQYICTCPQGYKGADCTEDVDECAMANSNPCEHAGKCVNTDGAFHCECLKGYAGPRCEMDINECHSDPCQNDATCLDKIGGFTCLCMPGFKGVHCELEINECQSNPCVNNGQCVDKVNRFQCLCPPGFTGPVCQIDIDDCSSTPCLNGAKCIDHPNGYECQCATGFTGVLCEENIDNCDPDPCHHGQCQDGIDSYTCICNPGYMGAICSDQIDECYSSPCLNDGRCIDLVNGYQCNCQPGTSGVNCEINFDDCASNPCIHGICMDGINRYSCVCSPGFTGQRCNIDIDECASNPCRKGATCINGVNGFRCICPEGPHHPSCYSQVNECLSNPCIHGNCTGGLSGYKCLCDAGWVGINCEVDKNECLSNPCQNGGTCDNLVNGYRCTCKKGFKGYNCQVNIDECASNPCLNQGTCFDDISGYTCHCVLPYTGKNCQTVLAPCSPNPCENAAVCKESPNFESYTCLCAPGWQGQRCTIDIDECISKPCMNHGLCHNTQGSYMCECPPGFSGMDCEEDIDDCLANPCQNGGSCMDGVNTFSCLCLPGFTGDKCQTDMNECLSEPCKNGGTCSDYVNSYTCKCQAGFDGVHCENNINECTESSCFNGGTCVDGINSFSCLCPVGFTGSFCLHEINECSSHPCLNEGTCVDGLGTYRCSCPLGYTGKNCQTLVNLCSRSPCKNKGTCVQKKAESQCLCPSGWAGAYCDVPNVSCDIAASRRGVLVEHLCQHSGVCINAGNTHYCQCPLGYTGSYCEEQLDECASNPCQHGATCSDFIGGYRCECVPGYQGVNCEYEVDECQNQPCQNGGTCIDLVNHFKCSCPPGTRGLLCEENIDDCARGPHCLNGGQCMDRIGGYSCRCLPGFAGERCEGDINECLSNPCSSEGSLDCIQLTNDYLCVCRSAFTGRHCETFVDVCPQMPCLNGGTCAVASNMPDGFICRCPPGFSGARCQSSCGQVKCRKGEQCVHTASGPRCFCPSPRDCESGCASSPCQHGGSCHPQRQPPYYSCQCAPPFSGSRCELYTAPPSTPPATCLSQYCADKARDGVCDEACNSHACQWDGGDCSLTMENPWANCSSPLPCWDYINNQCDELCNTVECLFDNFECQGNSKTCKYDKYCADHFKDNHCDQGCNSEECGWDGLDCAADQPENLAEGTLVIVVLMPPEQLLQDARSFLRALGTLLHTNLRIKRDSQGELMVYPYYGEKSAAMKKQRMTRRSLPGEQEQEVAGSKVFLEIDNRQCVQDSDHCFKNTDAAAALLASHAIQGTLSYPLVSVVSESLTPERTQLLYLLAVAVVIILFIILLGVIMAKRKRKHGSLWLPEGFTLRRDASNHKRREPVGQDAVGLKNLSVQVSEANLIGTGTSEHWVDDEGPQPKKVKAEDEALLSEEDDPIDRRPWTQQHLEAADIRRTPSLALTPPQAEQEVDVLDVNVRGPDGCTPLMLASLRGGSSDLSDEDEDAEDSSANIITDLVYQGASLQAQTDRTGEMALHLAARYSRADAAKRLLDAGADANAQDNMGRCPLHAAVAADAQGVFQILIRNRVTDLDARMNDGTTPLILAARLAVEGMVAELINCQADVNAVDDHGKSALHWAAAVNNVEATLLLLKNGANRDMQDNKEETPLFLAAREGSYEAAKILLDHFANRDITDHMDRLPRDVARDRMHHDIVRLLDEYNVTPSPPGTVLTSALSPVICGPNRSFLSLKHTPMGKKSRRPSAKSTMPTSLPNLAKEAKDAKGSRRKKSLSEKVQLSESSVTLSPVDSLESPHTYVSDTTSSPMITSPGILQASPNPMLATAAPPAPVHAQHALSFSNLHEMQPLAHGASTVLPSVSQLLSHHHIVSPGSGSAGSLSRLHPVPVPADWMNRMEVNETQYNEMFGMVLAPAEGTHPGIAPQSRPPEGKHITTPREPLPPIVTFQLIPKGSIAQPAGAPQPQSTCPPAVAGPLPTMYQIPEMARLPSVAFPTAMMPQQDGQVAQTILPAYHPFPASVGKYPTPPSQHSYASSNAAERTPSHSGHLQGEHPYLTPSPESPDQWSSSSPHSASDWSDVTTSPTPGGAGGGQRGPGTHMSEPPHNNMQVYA
SMILES,composite z-score [1],composite z-score [2],composite z-score [3],composite z-score [4],composite z-score [5],composite z-score [6],composite z-score [7],z-score [8],composite z-score [9],composite z-score [10]
CC(C)(C)OC(=O)CC[C@]1(C(=O)N2CCOCC2)N=C(c2ccc(OCCCO)cc2)O[C@H]1c1ccccc1CN=[N+]=[N-],0.912,1.03,-0.0296,0.286,0.684,1.26,1.5,1.57 (inactive),0.474,0.113
COCCn1c(C(=O)N2CCCC2)cc2c1C[C@H]1CN(C(=O)c3ccccc3)[C@@](Cc3ccccc3)(C(=O)OC)[C@@H]21,0.288,1.16,0.576,0.888,1.11,2.16,1.42,2.7 (inactive),1.11,0.688
CC(C)CNC(=O)[C@@]1(C)c2ccccc2C(=O)N(Cc2cc(F)cc(C(F)(F)F)c2)[C@H]1c1ccc(CO)cc1,-0.182,-0.188,-0.0422,0.325,-0.102,0.669,1.11,-1.48 (inactive),0.0289,0.0722
COc1ccc([Si](C)(C)[C@H]2[C@H](CCn3cc([C@H](O)c4ccccc4)nn3)O[C@@]3(C(=O)N(C)c4c(Br)cc(C)cc43)[C@@H]2C)cc1,-0.0258,0.48,-0.113,-0.327,-0.442,0.218,0.881,-0.905 (inactive),-0.438,-0.0994
COCCOC(=O)N1C(=O)[C@@]2(c3ccccc31)[C@H](c1ccc(OCCO)cc1)N1[C@H](c3ccccc3)[C@H](c3ccccc3)OC(=O)[C@H]1[C@@H]2C(=O)N1CCN(c2ncccn2)CC1,-0.185,0.751,0.0323,0.559,1.47,1.33,1.24,-0.132 (inactive),0.742,0.107
[N-]=[N+]=NCc1ccccc1C[C@@]1(C(=O)O)N=C(c2ccc(OCCCO)cc2)O[C@@H]1c1ccccc1CN=[N+]=[N-],0.0419,1.34,-0.01,0.556,1.17,1.1,1.22,2.88 (inactive),0.663,-0.173
O=C1O[C@@H](c2ccccc2)[C@@H](c2ccccc2)N2[C@@H](c3ccc(OCCO)cc3)[C@]3(C(=O)Nc4ccc(C#CCCO)cc43)[C@@H](C(=O)Nc3nc4ccccc4s3)[C@H]12,0.0758,0.482,-0.0316,0.444,1.03,1.14,1.07,0.28 (inactive),1.27,-0.0241
C=C(CCCC)C(=O)CC[C@H](OC(=O)c1cccnc1)c1ccc(CO)o1,-0.426,1.08,-0.0752,0.797,0.816,0.407,1.23,-0.0577 (inactive),0.606,-0.134
C=CCOC(=O)[C@H]1[C@@H]2C(=O)O[C@@H](c3ccccc3)[C@@H](c3ccccc3)N2[C@@H](c2ccc(OCCOC(=O)[C@@H]3C[C@@H]4C(=O)N[C@@H](CC(C)C)C(=O)N4[C@@H]3c3ccc(O)cc3)cc2)[C@]12C(=O)Nc1ccc(I)cc12,-0.185,0.246,-0.158,-0.0479,0.672,1.33,1.29,-1.13 (inactive),-0.0054,0.15
CC(=O)NCCCC[C@@H]1NC(=O)[C@@H]2C[C@H](C(=O)NCCCCCC[N+](C)(C)C)[C@H](c3ccc(O)cc3)N2C1=O,0.101,0.437,-0.224,0.204,0.472,0.148,1.23,3.02 (inactive),-0.0677,0.0881
CCN(CC)c1ccc(N2CC=CC34O[C@@H]5C=CCOC(=O)[C@@H]5[C@H]3C(=O)N(CCO)[C@@H]4C2=O)cc1 (stereo not given in full),0.73,-0.0324,-0.144,-1.03,-1.51,-0.0687,0.504,0.737 (inactive),-0.568,-0.353
COc1ccc(CCNC(=O)[C@@]2(Sc3ccc(C)cc3)CC(=O)N(C(C)C)[C@@H]2c2ccc(CO)cc2)cc1,1.09,0.53,-0.129,-0.0606,-1.35,0.871,0.401,-0.921 (inactive),-0.686,0.021
COCCOC(=O)N1C(=O)[C@@]2(c3cc(C#CCC(C(=O)OC)C(=O)OC)ccc31)[C@H](C(=O)N1CCCCCCC1)[C@H]1C(=O)O[C@H](c3ccccc3)[C@H](c3ccccc3)N1[C@@H]2c1ccccc1OCCO,3.92,1.8,0.825,0.481,1.39,0.811,1.12,0.158 (inactive),3.34,2.72
CCCCC(=C=CC[C@@H](O)c1cccc(OCCO)c1)C[C@@H](O)COCc1ccccc1,-0.407,-0.323,-0.174,0.211,-0.546,0.679,-0.0821,-2.47 (inactive),-0.336,0.0053
O=C1OCCC/C=C\[C@H]2OC34C=CCN(Cc5ccccc5)C(=O)[C@H]3N(CCCCCO)C(=O)[C@@H]4C12 (stereo not given in full),0.566,-0.079,-0.147,-0.0433,-1.12,1.05,0.387,2.92 (inactive),-0.693,-0.116
COC(=O)Cn1c(C(=O)N(C)C)cc2c1C[C@H]1CN(C(=O)c3ccccc3)[C@@](Cc3ccc(OC)cc3)(C(=O)OC)[C@@H]21,0.2,-0.195,0.347,1.25,1.19,2.13,1.18,0.296 (inactive),0.513,0.0053

SMILES,composite z-score [1],composite z-score [2],composite z-score [3],composite z-score [4],composite z-score [5],composite z-score [6],composite z-score [7],z-score [8],composite z-score [9],composite z-score [10]
Cc1ccc(S(=O)(=O)N2[C@@H](c3ccccc3)C(C(=O)O)=CC[C@H]2c2ccc(C#N)cc2)cc1,0.163,-0.198,0.0624,1.07,1.39,1.72,0.808,-3.73 (inactive),0.538,-0.265
COc1ccc([Si](C)(C)[C@H]2[C@H](CCO)O[C@@]3(C(=O)N(Cc4ccccc4)c4ccc(N(C=O)c5ccccc5)cc43)[C@@H]2C)cc1,-0.317,0.242,-0.103,0.199,0.697,0.929,0.818,-0.919 (inactive),0.643,-0.0994
COCCOC(=O)N1C(=O)[C@@]2(c3cc(C#CC4(O)CCCCCC4)ccc31)[C@H](C(=O)NC[C@H](O)c1ccccc1)[C@H]1C(=O)O[C@H](c3ccccc3)[C@H](c3ccccc3)N1[C@@H]2c1ccc(O)cc1,-0.0443,0.224,-0.0193,1,0.496,0.802,1.28,-0.0865 (inactive),0.153,0.176
CC(C)C(=C=CC[C@@H](O)c1cccc(OCCO)c1)CCO,-0.226,0.17,-0.085,0.742,0.271,-0.163,0.364,-0.202 (inactive),0.321,0.0505
C=CCOC(=O)[C@@H]1[C@H]2C(=O)O[C@H](c3ccccc3)[C@H](c3ccccc3)N2[C@H](c2ccc(OCCOC(=O)[C@H]3C[C@H]4C(=O)NCC(=O)N4[C@H]3c3ccc(O)cc3)cc2)[C@@]12C(=O)Nc1ccc(I)cc12,-0.223,0.826,-0.0834,0.22,0.948,0.675,0.86,1.2 (inactive),0.377,-0.54
COC(=O)C1=CC(CCCO)=CC(C2CC2)N(Cc2cccc(OC(F)(F)F)c2)C=C1C(=O)OC (stereo not given),-0.207,-0.166,-0.0265,0.216,0.515,1.14,1.25,0.503 (inactive),0.497,-0.0645
COCC1=C([C@H](O)CCc2ccccc2)[C@H](CO)n2c(=O)n(-c3ccccc3)c(=O)n2C1,-0.13,-0.235,-0.112,0.204,-0.423,-0.675,-0.416,-3.19 (inactive),-0.371,-0.156
COCCOC(=O)N1C(=O)[C@@]2(c3ccccc31)[C@H](C(N)=O)[C@H]1C(=O)O[C@H](c3ccccc3)[C@H](c3ccccc3)N1[C@@H]2c1ccc(OCCO)cc1,-0.4,1.06,0.0445,0.257,0.995,1.59,1.21,0.341 (inactive),0.239,0.0854
NC(=O)[C@@]1(CCS(=O)(=O)c2ccccc2)COC(c2ccc(OCCCO)cc2)=N1,0.615,0.0735,0.0777,0.0833,0.963,1.78,0.832,-0.429 (inactive),0.194,-0.112
C[N+](C)(C)CCCCCCNC(=O)[C@H]1C[C@H]2C(=O)NCC(=O)N2[C@H]1c1cccc(OCCO)c1,-0.513,0.44,-0.0316,0.817,-0.0407,0.205,1.27,2.33 (inactive),-0.393,-0.737
CC(C)=CCN(C(=O)C#Cc1ccccc1)[C@H](CO)c1ccccc1,-0.591,0.645,-0.0692,0.118,0.248,-0.141,0.283,-5.11 (inactive),0.223,-0.0994
CN1C=C(C(=O)OCCS(C)(=O)=O)C(C(=O)OCCS(C)(=O)=O)=CC(CCCO)=CC1c1ccc(CN2CCCC2)cc1 (stereo not given),0.316,0.156,0.0126,1.11,1.25,2.02,1.35,0.226 (inactive),1.65,0.0053
CCCCN1CC=CC23O[C@@H]4/C=C\CCC(C)OC(=O)C4[C@H]2C(=O)N(C(C)CO)[C@@H]3C1=O (stereo not given in full),-0.126,-0.248,-0.164,-0.0863,-0.831,-1,0.331,-0.3 (inactive),-0.536,0.0373
COCCCNC(=O)[C@@]1(Sc2ccc(C)cc2)CC(=O)N(C2CCCCC2)[C@@H]1c1ccc(CO)cc1I,-0.364,0.657,0.0442,0.655,1.02,1.56,1.26,-3.63 (inactive),0.505,0.176
C=CCNC(=O)[C@@H]1[C@H]2C(=O)O[C@H](c3ccccc3)[C@H](c3ccccc3)N2[C@H](c2ccc(O)cc2)[C@@]12C(=O)Nc1ccc(C#CC3(O)CCCCCC3)cc12,-0.258,0.102,-0.1,0.434,0.469,0.606,0.979,0.273 (inactive),-0.0976,-0.0391

# — PubChem BioAssay
